# From PubChem BioAssay (EPA / NIEHS)
# Inconclusive results are not listed. The source made the active and inactive calls. The calls were made as follows: active = hit-call score of the fitted dose curve at least 0.9, where 1 is the maximum; inconclusive = response in the unintended direction; inactive = score below 0.9.
# Assays:
# [1] = TOX21_p53_BLA_p2_viability: Viability Assessment in the Tox21 HCT-116 p53 Agonism Beta-lactamase Assay, Phase 2 (AID 2283591);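 also: actives lower the ATP signal meaning cytotoxicity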
# Procedure, shortened: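 HCT-116 p53-bla cells (4000/well) rested 5 h at 37C, then received compounds in DMSO (217-fold dilution) for 16 h at 37C, 5% CO2. After the CCF4 read, CellTiter-Glo was added; ATP luminescence was read after 30 min at room temperature.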
# [2] = TOX21_p53_BLA_p3_viability: Viability Assessment in the Tox21 HCT-116 p53 Agonism Beta-lactamase Assay, Phase 3 (AID 2283593);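 also: cells exposed to compound for 16 h before reading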
# Procedure, shortened: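 HCT-116 cells (4000/well) rested 5 h at 37C, then got DMSO compounds by pin tool (217-fold dilution) for 16 h at 37C, 5% CO2. After the bla read, CellTiter-Glo was added and luminescence read at 30 min, room temperature.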
# [3] = target: Cellular tumor antigen p53 (Homo sapiens) (UniProt P04637); experiment: TOX21_p53_BLA_p3_ratio: Tox21 HCT-116 p53 Agonism Beta-lactamase Assay, Ratio, Phase 3 (AID 2283596)
# Cellular tumor antigen p53 (Homo sapiens), sequence (P04637 whole entry, looked up): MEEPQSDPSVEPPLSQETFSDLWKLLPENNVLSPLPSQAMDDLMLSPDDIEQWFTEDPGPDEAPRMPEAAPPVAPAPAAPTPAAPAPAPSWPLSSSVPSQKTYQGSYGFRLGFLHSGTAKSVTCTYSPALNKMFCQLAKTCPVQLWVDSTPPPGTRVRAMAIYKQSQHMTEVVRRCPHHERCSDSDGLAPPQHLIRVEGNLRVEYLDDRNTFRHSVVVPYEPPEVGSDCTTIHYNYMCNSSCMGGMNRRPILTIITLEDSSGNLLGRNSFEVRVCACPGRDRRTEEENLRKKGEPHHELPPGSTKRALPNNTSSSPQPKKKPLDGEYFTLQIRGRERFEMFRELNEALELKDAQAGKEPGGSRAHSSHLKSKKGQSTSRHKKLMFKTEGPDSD
# Procedure, shortened: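 Cells were seeded at 4000/well, rested 5 h at 37C, then dosed with DMSO compound solutions (217-fold dilution) for 16 h. CCF4-AM substrate was loaded for 2 h at room temperature, and the 460/530 nm emission ratio was fitted for gain of signal versus DMSO.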
# [4] = target: Cellular tumor antigen p53 (Homo sapiens) (UniProt P04637); experiment: TOX21_p53_BLA_p4_ratio: Tox21 HCT-116 p53 Agonism Beta-lactamase Assay, Ratio, Phase 4 (AID 2283601)
# Procedure, shortened: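 HCT116 cells carrying an inducible beta-lactamase reporter were plated at 4000 cells/well, rested 5 h, then exposed to compounds in DMSO (217-fold dilution) for 16 h at 37C. CCF4-AM substrate was loaded 2 h at room temperature; 460/530 nm emission ratio scored gain-of-signal versus DMSO.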
# [5] = TOX21_p53_BLA_p4_viability: Viability Assessment in the Tox21 HCT-116 p53 Agonism Beta-lactamase Assay, Phase 4 (AID 2283597);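 also: hits lower the luminescence signal meaning cytotoxicity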
# Procedure, shortened: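 4000 HCT116 cells per well; 5 h attachment; compounds from DMSO, 217-fold dilution; 16 h at 37C. Then CCF4-AM, 2 h RT, followed by CellTiter-Glo, 30 min RT, luminescence. Decrease = cytotoxicity.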
# [6] = TOX21_p53_BLA_p5_viability: Viability Assessment in the Tox21 HCT-116 p53 Agonism Beta-lactamase Assay, Phase 5 (AID 2283600)
# Procedure, shortened: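 Decreased CellTiter-Glo luminescence denotes lost viability. Exposure: 16 h at 37C, 5% CO2, with compounds from DMSO stocks diluted 217-fold in wells of 4000 cells.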
# [7] = target: Cellular tumor antigen p53 (Homo sapiens) (UniProt P04637); experiment: TOX21_p53_BLA_p5_ratio: Tox21 HCT-116 p53 Agonism Beta-lactamase Assay, Ratio, Phase 5 (AID 2283599)
# Procedure, shortened: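 HCT-116 cells carrying a p53-inducible beta-lactamase reporter were seeded at 4000 cells/well and dosed after 5 h with compound in DMSO (217-fold dilution). After 16 h at 37C, CCF4-AM substrate was added for 2 h, and the 460/530 nm emission ratio was scored as gain-of-signal versus DMSO.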
# [8] = CCTE_Harrill_HTTr_CellCount_MCF7: CCTE's Cell Proliferation Assessment for the High-Throughput Transcriptomics (HTTr) Platform, Harrill Lab (AID 2284012);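 also: count of Hoechst-stained nuclei per well by high-content imaging in MCF-7 cells; cells exposed to compound for six hours; intended direction is loss of nuclei count meaning fewer cells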
# Procedure, shortened: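 Readout: Hoechst nuclear count by high-content imaging. MCF-7, 8-point dilution series, 6 h exposure. Bidirectional fit vs DMSO baseline.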
structure (smiles),measurement,setting,value
O=[N+]([O-])O[C@H]1CO[C@H]2[C@@H]1OC[C@H]2O[N+](=O)[O-],outcome,[1],inactive
same,outcome,[2],inactive
same,outcome,[3],inactive
same,outcome,[4],inactive
O=[N+]([O-])[O-].[Tl+],outcome,[1],inactive
same,outcome,[2],inactive
same,outcome,[5],inactive
same,outcome,[6],inactive
CCOC(=O)c1cn2nc(OP(=S)(OCC)OCC)cc2nc1C,outcome,[1],inactive
same,outcome,[2],inactive
same,outcome,[5],inactive
same,outcome,[6],inactive
same,outcome,[4],inactive
C=CC[C@]1(O)CC[C@H]2[C@@H]3CCC4=CCCC[C@@H]4[C@H]3CC[C@@]21C,outcome,[1],inactive
same,outcome,[2],inactive
same,outcome,[5],inactive
same,outcome,[6],inactive
O=C(CCCN1CCC(n2c(=O)[nH]c3ccccc32)CC1)c1ccc(F)cc1,outcome,[1],inactive
same,outcome,[2],inactive
same,outcome,[5],inactive
same,outcome,[4],inactive
COC(=O)c1ccc(CBr)cc1,outcome,[1],inactive
same,outcome,[2],inactive
same,outcome,[5],inactive
same,outcome,[6],inactive
same,outcome,[4],inactive
O=C(O)CBr,outcome,[1],inactive
same,outcome,[2],inactive
same,outcome,[5],inactive
same,outcome,[7],inactive
same,outcome,[6],inactive
same,outcome,[4],inactive
C[C@]12CC[C@H]3[C@@H](CCC4=CC(=O)CC[C@@]43C)[C@@H]1CC[C@@H]2OC(=O)CCc1ccccc1,outcome,[1],inactive
same,outcome,[2],inactive
same,outcome,[5],inactive
same,outcome,[7],inactive
same,outcome,[6],inactive
CC1NCCOC1c1ccccc1 (centres undefined),outcome,[1],inactive
same,outcome,[2],inactive
same,outcome,[3],inactive
same,outcome,[6],inactive
same,outcome,[4],inactive
CCCCCCCCCCCCCCCCCC(=O)O,outcome,[1],inactive
same,outcome,[2],inactive
same,outcome,[5],inactive
same,outcome,[6],inactive
CC(C)OS(C)(=O)=O,outcome,[1],inactive
same,outcome,[2],inactive
same,outcome,[7],inactive
CCN(CC)C(=O)[C@@H]1C=C2c3cccc4[nH]cc(c34)C[C@H]2N(C)C1,outcome,[1],inactive
same,outcome,[2],inactive
same,outcome,[5],inactive
same,outcome,[7],inactive
same,outcome,[6],inactive
same,outcome,[4],inactive
CCCCCCCC(=O)Cl,outcome,[1],inactive
same,outcome,[2],inactive
same,outcome,[7],inactive
same,outcome,[6],inactive
same,outcome,[4],inactive
CC(=O)O[C@H]1C[C@H](O[C@H]2[C@@H](O)C[C@H](O[C@H]3[C@@H](O)C[C@H](OC4CC[C@@]5(C)[C@H](CC[C@@H]6[C@@H]5CC[C@]5(C)[C@@H](C7=CC(=O)OC7)CC[C@]65O)C4)O[C@@H]3C)O[C@@H]2C)O[C@H](C)[C@H]1O[C@@H]1O[C@H](CO)[C@@H](O)[C@H](O)[C@H]1O (some centres undefined),AC50,[1],99.4 nM (active)
same,AC50,[2],85.5 nM (active)
same,AC50,[5],137 nM (active)
same,outcome,[7],inactive
same,AC50,[6],74.9 nM (active)
O=[N+]([O-])c1ccc(Cl)c(Cl)c1Cl,outcome,[1],inactive
same,outcome,[2],inactive
same,outcome,[7],inactive
same,outcome,[6],inactive
CC(Cl)(Cl)Cl,outcome,[1],inactive
same,outcome,[2],inactive
same,outcome,[7],inactive
Cl,outcome,[1],inactive
same,outcome,[2],inactive
same,outcome,[5],inactive
same,outcome,[6],inactive
same,outcome,[8],inactive
C[C@H]1O[C@H](OC2[C@@H](O)[C@@H](O)C(O)[C@H](O)[C@H]2O)[C@@H](N)C[C@@H]1N=C(N)C(=O)O (some centres undefined),outcome,[1],inactive
same,outcome,[2],inactive
same,outcome,[7],inactive
O=C(CCl)C(Cl)Cl,outcome,[1],inactive
same,outcome,[2],inactive
same,AC50,[5],6250 nM (active)
same,AC50,[7],29000 nM (active)
same,outcome,[6],inactive
CCCOC(=O)Cc1ccc(OCC(=O)N(CC)CC)c(OC)c1,outcome,[1],inactive
same,outcome,[2],inactive
same,outcome,[5],inactive
same,outcome,[4],inactive
